About 83,000 compounds went through this panel and 20% of them were active in at least one assay; those are over-represented in the sample as a whole.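 48-hour exposure, single concentration, 96-well plates; percent growth endpoint where 0 means no net growth. Active: below 10.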 The source made the active and inactive calls.

In this assay the test system is SK-MEL-2 melanoma. Kind of assay: NCI-60 one-dose screen, 48 h (100 = growth as untreated, 0 = no growth, -100 = all killed). The following applies: 10 µM unless noted.
Take `O=c1[nH]c(-c2ccccn2)nc2sc3c(c12)CCCCC3`: the growth was 74.4% (inactive). For `NC1=CC(=O)C(=O)c2ccccc21` the value was 75.1% (inactive); for `CN1CCOCCOCCOc2ccccc2NC(=O)c2nc(cnc2N)-c2ccc(cc2)S1(=O)=O`, 49.8% (inactive). As for `COc1ccc(S(=O)(=O)NCCCNc2nccc(-c3c(-c4cccc(N)c4)nc4sccn34)n2)cc1`, the figure is 113% (inactive). As for `COc1ccccc1N1CCN(CCn2c(=O)c3c(c4ccccc4n3C)n(C)c2=O)CC1`, the figure is 60.2% (inactive); as for `COc1cnc2c(c1)C(=O)c1c-2n(CCCBr)c(=O)c2cc([N+](=O)[O-])ccc12`, 6.39% (active).

As to `O=C(C[C@@H](C(=O)NCc1cccc(C(F)(F)F)c1)N1C(=O)[C@@H](N2C(=O)OC[C@@H]2c2ccccc2)[C@H]1/C=C/c1ccccc1)NC1CCN(Cc2ccccc2)CC1`, the growth was 49.6% (inactive). For `CCCCCCNC(=O)Oc1ccc(/C(=C(\C)c2ccccc2)c2ccc(OCCN(CC)CC)cc2)cc1` the value was 86.6% (inactive); for `CC#CC#Cc1cccc(=O)o1`, -47.3% (active); for `CCCCCCCCCCCCNC(=O)[C@H]1CSC(c2ccc(OC)c(F)c2)N1` (stereo not given in full), -93.7% (active). As for `O=C(CN1CCN(c2cc3c(cc2F)c(=O)c(C(=O)N/N=C/c2ccccc2)cn3C2CC2)CC1)N/N=C\c1ccccc1`, the figure is 86.1% (inactive). As for `CNc1nc(C)c(-c2nc(Nc3cccc(S(N)(=O)=O)c3)ncc2F)s1`, the figure is -50.9% (active); as for `CC1=CC(=O)CC(C)(C)[C@@]1(O)/C=C/[C@@H](C)O`, 112% (inactive); as for `CC(=O)Nc1ccc2c(c1)c(NC(C)=O)nn2C(=O)Nc1ccc(Cc2ccccc2)cc1`, 12.9% (inactive). With `Cn1c2ccccc2c2c3c(c4c5ccccc5[nH]c4c21)C(=O)N(N)C3=O`, the growth is 99.7% (inactive). For `COc1cc(OC)c(/C=C/C(=O)c2c(OC)cc(OC)cc2OC)c(OC)c1` the value was 6.13% (active). For `CCCCCCCCCCCCCCCCCCNC(=O)[C@H]1CSC(c2ccc(OC)c(F)c2)N1` (stereo not given in full) the value was -54.1% (active); for `O=C1c2cc3c(cc2-c2c1c1cc(Cl)c(Cl)cc1c(=O)n2C[C@H](O)CO)OCO3`, -28.3% (active). As for `COc1cc2nc3cc([N+](=O)[O-])ccc3c(NCCCNCC(C)(C)O)c2cc1OC`, the growth was -47.5% (active). For `CC(C)C1=C[C@@]23CC[C@@H]4[C@](C)(CCC[C@@]4(C)C(=O)OCC#CCN4CCCC4)[C@H]2C[C@@H]1[C@H]1C(=O)OC(=O)[C@H]13` the value was 97.1% (inactive); for `CN(C)c1ccc(/C=C(\C#N)c2nc3ccccc3s2)cc1`, 106% (inactive); for `COc1ccc(Cl)cc1Nc1nc(C(F)(F)F)ccc1C(=O)N/N=C/c1cccnc1`, 39% (inactive). For `CC(=O)C1=C(O)C=C2Oc3c(C(=O)/C=C/c4ccccc4)c(O)c(C)c(O)c3[C@]2(C)C1=O` the value was -3.97% (active); for `Cn1c(=O)c2c(ncn2CC[N+](C)(C)C)n(C)c1=O`, 99.7% (inactive); for `OC(c1cc(-c2ccccc2)nc2ccc(Cl)cc12)C1CCCCN1` (stereo not given), 89.2% (inactive).

The values above are taken from PubChem BioAssay (NCI).
